The results in this text go back to PubChem BioAssay (NCI).

Some test systems named below: HCT-15 colon; HT29 colon; SNB-75 CNS; SNB-19 CNS; U251 CNS; PC-3 prostate; SK-MEL-5 melanoma; UACC-62 melanoma; LOX IMVI melanoma; SK-MEL-28 melanoma.
What all share (assay): NCI-60 one-dose screen, 48 h (100 = growth as untreated, 0 = no growth, -100 = all killed)
Settings in all cases: 10 µM unless noted

This is part of a sample that, as a whole, favours compounds with a hit. Of some 83,000 tested, about 20% had one in any assay.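 Testing used 96-well plates and a 48-hour single-concentration exposure. Example: -40 means 40% of the starting cells died.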 A number with no mark means an inactive call. Active and inactive are the calls of the source. How the source made its calls: active means growth percent below 10; inactive means the rest.

Turning to `O=C1c2c(c3c4ccc(Br)cc4oc3c3[nH]c4ccccc4c23)C(=O)N1CCO`, the growth was 53% in the experiment with HCT-15 colon; 58.3% with HT29 colon; 88.7% in the experiment on SNB-75 CNS; 32.8% in the experiment with SNB-19 CNS; 23.5% in the experiment on U251 CNS; 51.6% in the experiment on PC-3 prostate. The growth is 17.3% in the experiment on SK-MEL-5 melanoma, 23.5% in the experiment with UACC-62 melanoma, 7.54% (active) with LOX IMVI melanoma and 70.2% with SK-MEL-28 melanoma.

Turning to `CSc1ccc(/C(=N/N=C(N)N)c2ccccc2)cc1`, the growth in the experiment on HCT-15 colon is 12.4%; in the experiment with HT29 colon, 17%; in the experiment with SNB-75 CNS, 6.66% (active); in the experiment with SNB-19 CNS, 29%; in the experiment with U251 CNS, 29.2%; with PC-3 prostate, 35.4%. Also, the growth in the experiment with SK-MEL-5 melanoma was 17.7%; in the experiment with UACC-62 melanoma, 44%; with LOX IMVI melanoma, 13%; in the experiment with SK-MEL-28 melanoma, 65.5%.

Turning to `O=S(=O)(Nc1ccc(I)c(Cl)c1)c1ccc(-c2cnc(C3CC3)o2)cc1`, the growth in the experiment with HCT-15 colon is 27.8%; in the experiment on HT29 colon, 8.12% (active); in the experiment on SNB-75 CNS it was -13% (active); in the experiment with SNB-19 CNS, 42.7%; in the experiment on U251 CNS, 31%; in the experiment on PC-3 prostate, 20.4%. Besides, the growth was 16.8% in the experiment on SK-MEL-5 melanoma, 31.2% in the experiment with UACC-62 melanoma, 36.1% in the experiment with LOX IMVI melanoma and 59.7% in the experiment on SK-MEL-28 melanoma.

`CCCCSc1nnc(-c2ccc(-c3ccc(Cl)cc3)nc2C)o1`: the growth was 92.6% with HCT-15 colon; 97.2% in the experiment on HT29 colon; 90.3% in the experiment on SNB-75 CNS; 97.8% with SNB-19 CNS; 104% in the experiment with U251 CNS; 91.9% in the experiment on PC-3 prostate. In addition, the growth in the experiment on SK-MEL-5 melanoma was 99.3%; with UACC-62 melanoma, 84.1%; in the experiment with LOX IMVI melanoma, 101%; with SK-MEL-28 melanoma it was 99.9%.

As to `CN1C(=O)/C(=C/C=C/c2ccco2)SC1=S`, the growth in the experiment on HCT-15 colon was 63.5%; in the experiment with HT29 colon, 90.9%; in the experiment on SNB-75 CNS, 92.6%; in the experiment on SNB-19 CNS, 88.5%; with U251 CNS, 66.8%; in the experiment with PC-3 prostate, 80%. Also, the growth with SK-MEL-5 melanoma is 40%; in the experiment on UACC-62 melanoma, 77.2%; in the experiment with LOX IMVI melanoma, 75.5%; in the experiment on SK-MEL-28 melanoma, 83.9%.

As for `COc1ccc(-c2nc3cc(Cl)c(Cl)cc3n2CC(=O)N=Nc2c(O)[nH]c3ccc(Cl)cc23)cc1`, the growth in the experiment with HCT-15 colon was 5.04% (active); with HT29 colon, 25%; in the experiment on SNB-75 CNS, 57.9%; with SNB-19 CNS it was 36.1%; in the experiment on U251 CNS, 17.1%; in the experiment on PC-3 prostate, 37.6%. For the same compound, the growth in the experiment on SK-MEL-5 melanoma is 38.3%; with UACC-62 melanoma, 38.6%; in the experiment on LOX IMVI melanoma it was -58.1% (active); in the experiment on SK-MEL-28 melanoma, -21.5% (active).

For `CS(=O)(=O)c1ccc(-c2nn(-c3ccccc3)cc2/C=N/NC(=O)c2ccncc2)cc1`, the growth with HCT-15 colon was 69.5%; in the experiment on HT29 colon it was 101%; with SNB-75 CNS it was 89%; in the experiment with SNB-19 CNS, 96.5%; in the experiment with U251 CNS, 105%; with PC-3 prostate it was 98.2%. Besides, the growth with SK-MEL-5 melanoma was 105%; in the experiment on UACC-62 melanoma, 82.4%; with LOX IMVI melanoma it was 101%; in the experiment on SK-MEL-28 melanoma, 105%.

In the case of `N#Cc1ccc(S(=O)(=O)Nc2ccc(-c3cnc(N)[nH]3)cc2)cc1`, the growth with HCT-15 colon was 96.7%; in the experiment on HT29 colon, 98.5%; in the experiment with SNB-75 CNS, 106%; in the experiment on SNB-19 CNS, 94.1%; with U251 CNS it was 98.3%; with PC-3 prostate, 99%. In addition, the growth was 100% in the experiment on SK-MEL-5 melanoma, 92.4% in the experiment with UACC-62 melanoma, 97.9% in the experiment on LOX IMVI melanoma and 97.1% with SK-MEL-28 melanoma.

For the compound `COC[C@@]1(C)CC[C@]2(C)CC[C@]3(C)C(=CC[C@@H]4[C@@]5(C)CCCNC(C)(C)[C@@H]5CC[C@]43C)C2C1` (stereo not given in full), the growth with HCT-15 colon was 16.1%; with HT29 colon it was 23.3%; in the experiment with SNB-75 CNS, 104%; in the experiment on SNB-19 CNS, 67.5%; in the experiment with U251 CNS, 35.3%; in the experiment on PC-3 prostate, 46.4%. Also, the growth in the experiment on SK-MEL-5 melanoma was 87.7%; in the experiment on UACC-62 melanoma, 64.5%; in the experiment with LOX IMVI melanoma, 12.6%; in the experiment on SK-MEL-28 melanoma, 66.6%.

On to `COc1cc2c3c(n(CCCN4CCCCC4)c(=O)c2cc1OC)-c1cc2c(cc1C3=O)OCO2`, for which the growth is -84.2% (active) with HCT-15 colon; -96.9% (active) in the experiment with HT29 colon; -85.3% (active) in the experiment on SNB-75 CNS; -72.3% (active) in the experiment with SNB-19 CNS; -92.5% (active) with U251 CNS; -87% (active) in the experiment with PC-3 prostate. Besides, the growth in the experiment on SK-MEL-5 melanoma is 60.8%; with UACC-62 melanoma, 59.2%; with LOX IMVI melanoma, -74% (active); in the experiment with SK-MEL-28 melanoma it was -79.4% (active).

On to `Nc1nc(-c2cccc([N+](=O)[O-])c2)c(N=Nc2cccc(Cl)c2)s1`, for which the growth with HCT-15 colon is 16.3%; in the experiment with HT29 colon it was 40.7%; in the experiment on SNB-75 CNS it was 40.3%; with SNB-19 CNS, 73.9%; in the experiment on U251 CNS, 44.3%; in the experiment with PC-3 prostate it was 37.6%. Besides, the growth is 39.9% in the experiment on SK-MEL-5 melanoma, 32.9% in the experiment with UACC-62 melanoma, 24.5% in the experiment on LOX IMVI melanoma and 75.6% in the experiment with SK-MEL-28 melanoma.

Consider `O=S(=O)(Nc1ccc2c(c1)OC(F)(F)O2)c1ccc(-c2cnc(C3CC3)o2)cc1`, for which the growth in the experiment on HCT-15 colon is 26.2%; in the experiment on HT29 colon, 17.2%; in the experiment with SNB-75 CNS, 19%; with SNB-19 CNS, 47%; in the experiment on U251 CNS, 32.6%; in the experiment with PC-3 prostate, 45.3%. In addition, the growth was 38% in the experiment on SK-MEL-5 melanoma, 29.4% with UACC-62 melanoma, 37.7% with LOX IMVI melanoma and 58.3% in the experiment with SK-MEL-28 melanoma.

Turning to `Cc1csc(Nc2cccc(Nc3nc(C)cs3)c2)n1`, the growth was 79.1% with HCT-15 colon; 105% in the experiment with HT29 colon; 97.4% in the experiment on SNB-75 CNS; 82.3% in the experiment with SNB-19 CNS; 83.3% in the experiment with U251 CNS; 77.1% in the experiment with PC-3 prostate. The growth in the experiment with SK-MEL-5 melanoma was 44.9%; in the experiment on UACC-62 melanoma, 66.9%; in the experiment on LOX IMVI melanoma, 74.5%; with SK-MEL-28 melanoma, 84.3%.
